The nature of experiment [1]: ATG_CRE_CIS: Attagene CIS-FACTORIAL HepG2 Assay for human cAMP Responsive Element (CRE) binding protein 3 (AID 2282926). The settings on record: HepG2 CRE cis-reporter, Attagene multiplexed mRNA; actives raise or lower the signal. A digest of the protocol:
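Capillary electrophoresis of 6-FAM-labelled, HpaI-digested PCR products quantified reporter transcripts. These came from HepG2 transiently transfected with cis-element reporters and exposed to test chemicals for 24 hours, with DMSO defining baseline activity.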

Experiment [2] addresses CCAAT/enhancer-binding protein beta (Homo sapiens) (UniProt P17676). The experiment in a line: ATG_C_EBP_CIS: Attagene CIS-FACTORIAL HepG2 Assay for human CCAAT/Enhancer Binding Protein (C/EBP) beta (AID 2282927). As to conditions: HepG2 Attagene cis-factorial transcription factor reporter; actives raise or lower the signal. A digest of the protocol:
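Endogenous transcription factor activity in human liver HepG2 cells is inferred from induction of a CEBPB-linked reporter mRNA. Exposure lasts 24 h; activity is fitted in both directions relative to DMSO.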

Experiment [3] is described as follows: ATG_CMV_CIS: Attagene CIS-FACTORIAL HepG2 Assay for human CMV (Internal Marker) (AID 2282928).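 Also: endpoint acts as a background internal control marker rather than a target.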 The settings on record: HepG2 CMV promoter reporter, transcription factor profiling; actives raise or lower the signal. An outline of the steps:
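24 h chemical treatment, HepG2 with transient multi-reporter transfection; RNA → oligo(dT) RT → PCR → 6-FAM extension → HpaI digest → CE fluorescence. Bidirectional fit, DMSO negative control.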

A short description of experiment [4]: ATG_DR4_LXR_CIS: Attagene CIS-FACTORIAL HepG2 Assay for human Liver X Receptor (LXR), DR4 submotif (AID 2282929). The settings on record: HepG2 Attagene DR4 cis-reporter, mRNA transcription; actives raise or lower the signal. An outline of the steps:
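Cells were transfected with multiple reporter transcription units, exposed to chemicals for 24 hours, then lysed for RNA. Reporter mRNA induction was measured by RT-PCR with capillary electrophoresis detection and fitted in both directions relative to DMSO.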

In experiment [5] the target is Aryl hydrocarbon receptor (Homo sapiens) (UniProt P35869). The experiment in a line: ATG_Ahr_CIS: Attagene CIS-FACTORIAL HepG2 Assay for human Aryl Hydrocarbon Receptor (Ahr) (AID 2282930). The settings on record: HepG2 AhR cis-factorial reporter transcription; actives raise or lower the signal. An outline of the steps:
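Transient MRTU transfection of HepG2 → 24 h compound exposure → total RNA, oligo(dT) RT → PCR, 6-FAM extension, HpaI cut → CE fluorescence. DMSO = baseline; bidirectional curve fit.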

The nature of experiment [6]: ATG_AP_1_CIS: Attagene CIS-FACTORIAL HepG2 Assay for human Activator Protein 1 (AP-1) (AID 2282931). The settings on record: HepG2 Attagene cis-factorial AP-1 reporter mRNA; actives raise or lower the signal. An outline of the steps:
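Endogenous transcription-factor activity in human HepG2 liver cells is read through a cis-promoter reporter transcript, sampled 24 h after dosing. Detection uses RT-PCR with capillary electrophoresis; values come from bidirectional fitting relative to DMSO.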

The nature of experiment [7]: ATG_AP_2_CIS: Attagene CIS-FACTORIAL HepG2 Assay for human Activator Protein 2 (AP-2) (AID 2282932). As to conditions: HepG2 AP-2 cis-reporter, Attagene transcription factor profiling; actives raise or lower the signal. An outline of the steps: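 Transiently transfected HepG2 cells are exposed to chemical for 24 h. Reporter transcripts are then measured as fluorescence following RT-PCR and capillary separation, and gain- or loss-of-signal is fitted relative to DMSO.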

Experiment [8] can be described thus: ATG_BRE_CIS: Attagene CIS-FACTORIAL HepG2 Assay for human Bone Morphogenetic Protein (BMP) Response Element (BRE) (AID 2282933). The settings on record: HepG2 BMP response element reporter, Attagene transcription factor profiling; actives raise or lower the signal. A digest of the protocol:
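Fluorescence-labelled reporter cDNA fragments, separated by capillary electrophoresis, gave the signal for this component of a 52-readout multiplex. HepG2 cells were transfected, exposed to chemicals for 24 h, and compared with DMSO using bidirectional fitting.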

The target of experiment [9] is Transcription factor E2F1 (Homo sapiens) (UniProt Q01094). In words: ATG_E2F_CIS: Attagene CIS-FACTORIAL HepG2 Assay for human E2F Transcription Factor 1 (AID 2282935). As to conditions: HepG2 Attagene cis-reporter, E2F reporter RNA transcripts; actives raise or lower the signal. A digest of the protocol: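 Fluorescent RT-PCR products, digested with HpaI for 2 h at 37 C, are separated by capillary electrophoresis. Source RNA comes from transfected HepG2 cultures treated for 24 h.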

Experiment [10] can be described thus: ATG_E_Box_CIS: Attagene CIS-FACTORIAL HepG2 Assay for human Enhancer Box (E-box) (AID 2282936). The settings on record: HepG2 E-box cis-reporter transcription, actives raise or lower the signal. A digest of the protocol:
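Fluorescent reporter fragments separated by capillary electrophoresis gave the signal; mRNA came from HepG2 cells transfected with cis-element reporters and treated 24 h. Curves fitted bidirectionally relative to DMSO controls.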

A short description of experiment [11]: ATG_M_61_CIS: Attagene CIS-FACTORIAL HepG2 Assay for M61 Transcription Factor (Internal Marker) (AID 2282937). As to conditions: HepG2 Attagene CIS-FACTORIAL M61 internal marker reporter; actives raise or lower the signal. An outline of the steps: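 Cells were transfected with reporter units under cis-regulatory promoters, treated with chemicals for 24 h, then lysed for RNA. Reporter transcripts were quantified by RT-PCR and capillary electrophoresis, and activity was fitted bidirectionally against DMSO.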

Experiment [12] in a line: ATG_EGR_CIS: Attagene CIS-FACTORIAL HepG2 Assay for human Early Growth Response 1 (EGR1) (AID 2282938). As to conditions: HepG2 Attagene CIS-FACTORIAL EGR reporter mRNA; actives raise or lower the signal. A digest of the protocol: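 Endogenous TF activity in HepG2 liver cells was gauged through cis-promoter reporter constructs transiently transfected. After 24 h dosing, reporter mRNA was quantified by RT-PCR and capillary electrophoresis, and curves fitted in both directions versus DMSO.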

A short description of experiment [13]: ATG_M_19_CIS: Attagene CIS-FACTORIAL HepG2 Assay for M19 Transcription Factor (Internal Marker) (AID 2282939). As to conditions: HepG2 Attagene CIS-FACTORIAL M19 internal marker reporter; actives raise or lower the signal. An outline of the steps: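 HepG2, MRTU transient transfection, 24 h dosing. Total RNA → RT-PCR → 6-FAM primer extension → HpaI digest → CE fluorescence. Bidirectional curve fit, DMSO negative control.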

Experiment [14] in a line: ATG_Ets_CIS: Attagene CIS-FACTORIAL HepG2 Assay for human Erythroblast Transformation Specific (ETS) (AID 2282941). As to conditions: HepG2 ETS cis-reporter transcription, actives raise or lower the signal. A digest of the protocol:
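Cis-regulated reporter mRNA induction in HepG2 (transient transfection), 24 h exposure, RT-PCR plus capillary electrophoresis detection; DMSO serves as negative control and baseline.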

In experiment [15] the target is Hepatocyte nuclear factor 3-beta (Homo sapiens) (UniProt Q9Y261). In words: ATG_FoxA2_CIS: Attagene CIS-FACTORIAL HepG2 Assay for human Forkhead box A2 (FOXA2) (AID 2282942). As to conditions: HepG2 cis-reporter transcription factor activity, 24 h; actives raise or lower the signal. A digest of the protocol: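 Endogenous transcription factor activity was read in HepG2 cells carrying transiently transfected cis-promoter reporter units. After 24 h dosing, reporter mRNA was quantified by RT-PCR and capillary electrophoresis, and values fitted bidirectionally versus DMSO.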

The nature of experiment [16]: ATG_FoxO_CIS: Attagene CIS-FACTORIAL HepG2 Assay for human Forkhead box O (FoxO) (AID 2282943). As to conditions: HepG2 Attagene cis-reporter, FoxO element, mRNA; actives raise or lower the signal. A digest of the protocol:
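HepG2, transient MRTU transfection (cis element, endogenous TFs). Dose 24 h. TriZol RNA → oligo(dT) RT → PCR → 6-FAM primer extension → HpaI cut → CE. Gain/loss vs DMSO.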

A short description of experiment [17]: ATG_GATA_CIS: Attagene CIS-FACTORIAL HepG2 Assay for human GATA Binding Protein (AID 2282944). As to conditions: HepG2 GATA cis-element reporter, Attagene multiplex mRNA; actives raise or lower the signal. An outline of the steps: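 Cells: HepG2, transiently transfected with cis-regulated reporter transcription units. Exposure: 24 h. Detection: RT-PCR plus capillary electrophoresis of FAM-labeled fragments. Analysis: bidirectional, DMSO as baseline.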

A short description of experiment [18]: ATG_GLI_CIS: Attagene CIS-FACTORIAL HepG2 Assay for human Zinc Finger Protein GLI1 (AID 2282945). As to conditions: HepG2, Attagene cis-factorial reporter mRNA, GLI element; actives raise or lower the signal. A digest of the protocol: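 Bidirectional curve fits relative to DMSO, using reporter mRNA levels from RT-PCR plus capillary electrophoresis. Cells were HepG2 transiently carrying cis-regulated reporter constructs, harvested 24 h after dosing.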

A short description of experiment [19]: ATG_ERE_CIS: Attagene CIS-FACTORIAL HepG2 Assay for Estrogen Response Element (ERE) (AID 2282940). The settings on record: HepG2 ERE cis-reporter, Attagene RNA transcript; actives raise or lower the signal. An outline of the steps: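 After a 24 h chemical treatment, RNA from reporter-transfected HepG2 cells is reverse-transcribed, PCR-amplified and fluorescently labelled. Fragments separated by capillary electrophoresis give reporter signal; DMSO serves as negative control.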

The target in experiment [20] is Bile acid receptor (Homo sapiens) (UniProt Q96RI1). The experiment in a line: ATG_IR1_CIS: Attagene CIS-FACTORIAL HepG2 Assay for human Nuclear Receptor Subfamily 1 Group H Member 4 (NR1H4), IR1 submotif (AID 2282946). The settings on record: IR1 reporter transcription, actives raise or lower the signal. An outline of the steps:
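HepG2 cells transiently transfected with multiplexed cis-element reporter units read endogenous transcription factor activity. After 24 h compound exposure, reporter mRNA was quantified by RT-PCR, fluorescent labelling, HpaI digestion and capillary electrophoresis; bidirectional fitting versus DMSO baseline.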

Each structure is given as a SMILES string. Calls of active or inactive are those of the source. The calls were made as follows: active = hit-call score of the fitted dose curve at least 0.9, where 1 is the maximum; inactive = score below 0.9.

Chain of Hepatocyte nuclear factor 3-beta (Homo sapiens) (Q9Y261 whole entry, looked up): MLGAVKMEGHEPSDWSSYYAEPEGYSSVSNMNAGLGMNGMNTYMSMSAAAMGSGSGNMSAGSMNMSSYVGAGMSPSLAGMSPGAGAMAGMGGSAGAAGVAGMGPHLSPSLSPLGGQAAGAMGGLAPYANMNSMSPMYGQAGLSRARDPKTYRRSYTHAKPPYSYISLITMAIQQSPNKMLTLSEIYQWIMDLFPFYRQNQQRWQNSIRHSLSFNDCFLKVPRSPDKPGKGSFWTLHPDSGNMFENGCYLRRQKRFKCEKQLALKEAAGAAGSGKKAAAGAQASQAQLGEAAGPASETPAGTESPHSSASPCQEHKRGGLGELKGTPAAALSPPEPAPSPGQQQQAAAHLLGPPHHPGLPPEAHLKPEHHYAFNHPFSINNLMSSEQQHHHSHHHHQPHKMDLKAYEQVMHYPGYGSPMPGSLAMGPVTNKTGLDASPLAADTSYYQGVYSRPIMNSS
Chain of Aryl hydrocarbon receptor (Homo sapiens) (P35869 whole entry, looked up): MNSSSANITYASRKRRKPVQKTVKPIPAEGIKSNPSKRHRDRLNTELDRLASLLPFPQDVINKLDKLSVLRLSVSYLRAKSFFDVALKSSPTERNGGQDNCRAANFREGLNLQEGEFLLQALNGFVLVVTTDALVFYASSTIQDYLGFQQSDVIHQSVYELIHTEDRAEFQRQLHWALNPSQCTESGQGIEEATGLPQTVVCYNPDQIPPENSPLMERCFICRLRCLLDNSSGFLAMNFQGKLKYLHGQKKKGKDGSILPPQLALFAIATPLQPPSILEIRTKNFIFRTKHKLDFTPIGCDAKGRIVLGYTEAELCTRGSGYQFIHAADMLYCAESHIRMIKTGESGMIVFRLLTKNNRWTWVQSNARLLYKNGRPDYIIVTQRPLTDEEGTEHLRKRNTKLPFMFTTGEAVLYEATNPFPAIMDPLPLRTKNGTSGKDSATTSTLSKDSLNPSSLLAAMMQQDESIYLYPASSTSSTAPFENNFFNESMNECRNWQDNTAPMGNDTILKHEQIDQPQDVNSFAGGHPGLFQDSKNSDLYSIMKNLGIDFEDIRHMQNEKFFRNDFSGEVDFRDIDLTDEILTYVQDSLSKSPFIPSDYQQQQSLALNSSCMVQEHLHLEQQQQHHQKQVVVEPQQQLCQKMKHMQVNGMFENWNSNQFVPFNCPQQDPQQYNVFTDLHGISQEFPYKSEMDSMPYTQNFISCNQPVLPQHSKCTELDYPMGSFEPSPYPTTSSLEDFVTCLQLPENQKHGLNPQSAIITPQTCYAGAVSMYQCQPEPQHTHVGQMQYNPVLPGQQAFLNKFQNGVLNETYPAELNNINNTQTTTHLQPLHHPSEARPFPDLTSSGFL
Chain of CCAAT/enhancer-binding protein beta (Homo sapiens) (P17676 whole entry, looked up): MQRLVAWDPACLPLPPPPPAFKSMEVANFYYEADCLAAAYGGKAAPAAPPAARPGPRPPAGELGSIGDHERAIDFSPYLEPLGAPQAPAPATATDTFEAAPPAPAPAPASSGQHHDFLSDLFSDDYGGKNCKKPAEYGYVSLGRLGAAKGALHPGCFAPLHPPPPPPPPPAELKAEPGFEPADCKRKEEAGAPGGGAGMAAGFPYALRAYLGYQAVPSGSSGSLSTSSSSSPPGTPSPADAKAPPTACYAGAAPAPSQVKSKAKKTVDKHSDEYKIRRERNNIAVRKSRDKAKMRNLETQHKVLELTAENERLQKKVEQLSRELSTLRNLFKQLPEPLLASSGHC
Chain of Transcription factor E2F1 (Homo sapiens) (Q01094 whole entry, looked up): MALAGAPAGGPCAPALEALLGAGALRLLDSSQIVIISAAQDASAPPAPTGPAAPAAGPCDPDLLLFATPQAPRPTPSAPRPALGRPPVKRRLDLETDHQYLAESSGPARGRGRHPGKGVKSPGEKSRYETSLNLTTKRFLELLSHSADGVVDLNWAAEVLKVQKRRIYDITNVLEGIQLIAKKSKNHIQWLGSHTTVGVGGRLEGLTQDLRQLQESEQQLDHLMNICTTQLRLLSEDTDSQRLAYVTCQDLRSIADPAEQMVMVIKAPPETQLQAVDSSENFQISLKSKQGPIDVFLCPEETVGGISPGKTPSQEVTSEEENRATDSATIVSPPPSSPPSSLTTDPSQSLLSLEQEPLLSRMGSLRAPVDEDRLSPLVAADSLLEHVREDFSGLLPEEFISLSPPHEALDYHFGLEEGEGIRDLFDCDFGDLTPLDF
Chain of Bile acid receptor (Homo sapiens) (Q96RI1 whole entry, looked up): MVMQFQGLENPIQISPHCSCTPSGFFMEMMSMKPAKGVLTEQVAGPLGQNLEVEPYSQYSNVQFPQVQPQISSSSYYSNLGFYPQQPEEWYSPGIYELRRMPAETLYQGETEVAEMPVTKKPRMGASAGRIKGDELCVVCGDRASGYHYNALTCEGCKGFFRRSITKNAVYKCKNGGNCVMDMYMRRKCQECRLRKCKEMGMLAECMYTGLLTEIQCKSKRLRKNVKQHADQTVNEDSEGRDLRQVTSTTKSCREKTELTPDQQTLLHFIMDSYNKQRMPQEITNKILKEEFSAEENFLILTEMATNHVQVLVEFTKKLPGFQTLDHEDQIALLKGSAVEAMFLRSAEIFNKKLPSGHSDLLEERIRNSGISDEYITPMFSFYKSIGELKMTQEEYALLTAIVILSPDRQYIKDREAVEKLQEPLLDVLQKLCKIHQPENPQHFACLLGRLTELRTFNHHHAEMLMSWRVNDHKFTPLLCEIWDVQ

For `C/C=C/c1ccc(OC)cc1`, the compound was classed as inactive in [1], in experiment [2], in experiment [3], in experiment [4], in [5] and in [6]. Further, the outcome in experiment [7], in experiment [8], in experiment [9], in [10], in experiment [11] and in experiment [12] was inactive. For the same compound, the call in experiment [13], in experiment [14], in experiment [15], in experiment [16], in [17] and in experiment [18] was inactive.

As to `CN(C)CCCN(C)CCCN(C)C`, the compound was classed as inactive in experiment [1], in [2], in [3], in experiment [5], in experiment [6] and in experiment [7]. Also, the call in experiment [8], in experiment [9], in experiment [10], in [11], in experiment [12] and in [13] was inactive. The result in experiment [19], in experiment [14], in experiment [15], in experiment [16], in [17] and in experiment [18] was inactive. Besides, in experiment [20], the compound was classed as inactive. Besides, the half-maximal activity concentration (AC50) in experiment [4] is 24.5 µM (active).

In the case of `CCOCCOCCO`, the compound was classed as inactive in experiment [1], in experiment [2], in [3], in experiment [4], in [5] and in experiment [6]. In addition, the compound was called inactive in [7], in [8], in experiment [9], in experiment [10], in experiment [11] and in experiment [12]. The result in experiment [13], in experiment [14], in experiment [15], in [16], in experiment [17] and in experiment [18] was inactive.

For the compound `C#CC(O)C(CC)CCCC` (stereo not given), the result in [1], in [3], in experiment [5], in experiment [8], in experiment [9] and in [10] was inactive. Moreover, the call in experiment [11], in experiment [12], in [13], in experiment [14], in [15] and in [16] was inactive. In addition, the call in [18] was inactive. In addition, the concentration at half-maximal activity (AC50) in experiment [2] is 128 µM (active); in [4], 161 µM (active); in experiment [6], 100 µM (active); in experiment [7], 163 µM (active); in experiment [17], 168 µM (active).

For `O=NO`, the outcome in [1], in [2], in experiment [3], in experiment [4], in experiment [5] and in [6] was inactive. In addition, the outcome in experiment [7], in experiment [8], in experiment [9], in experiment [10], in experiment [11] and in experiment [12] was inactive. Further, the compound was called inactive in [13], in experiment [14], in experiment [15], in experiment [16], in experiment [17] and in [18].

For the compound `CO[C@@H]1COCC[C@@H]1N[C@@H]1CC[C@@](C(=O)N2CCc3ncc(C(F)(F)F)cc3C2)(C(C)C)C1`, the result in experiment [1], in experiment [2], in experiment [3], in experiment [4], in experiment [5] and in experiment [6] was inactive. The compound was called inactive in experiment [7], in [8], in [9], in experiment [10], in [11] and in experiment [12]. Further, the result in experiment [13], in experiment [14], in experiment [15], in [16], in experiment [17] and in experiment [18] was inactive.

On to `COc1ccc(C(=O)Nc2nc3ccccc3c(NCc3ccccc3)c2C#N)cc1`, for which the compound was classed as inactive in experiment [1], in [2], in [4], in experiment [6], in experiment [7] and in experiment [8]. Besides, the result in experiment [9], in [10], in experiment [11], in [12], in experiment [13] and in [14] was inactive. Also, the result in experiment [15], in [16], in experiment [17], in [18] and in experiment [20] was inactive. Further, the AC50 in [3] is 3.82 µM (active); in experiment [5], 0.421 µM (active); in experiment [19] it was 1.46 µM (active).

The values are drawn from PubChem BioAssay (EPA / NIEHS).
